# Assay results: PubChem BioAssay AID504465 (National Center for Advancing Translational Sciences (NCATS), 2011)
# The campaign covered roughly 2,100 compounds. About 210 (10%) were called active. Not shown: some 53% with an inconclusive outcome. Calls come from the whole dose curve; as a rule, active = well fitted inhibition curve with a large enough effect; inconclusive = small, poorly fitted or top-dose-only effect, or effect the other way; inactive = no such curve, though single readings can be large or run the other way. Some of the results follow.
# Assay: IN Cell qHTS Assay for Inhibitors of the mTORC1 Signaling Pathway in MEF (Tsc2-/-, p53-/-) Cells: Sytravon; note: nearly all actives have a fitted effect of over 60% in size;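 for activity, negative = inhibition: plate controls were DMSO wells for no effect and 7.5 nM rapamycin full pathway inhibition for full effect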
# Conditions: phospho-rpS6 immunofluorescence, 24 h; series mostly up to 38.3 µM; activity, negative = inhibition: at the top concentration
# Summary of the method: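 Tsc2-/-, p53-/- MEFs (empty-vector) treated with compound 24 h at 37 degree Celsius, then fixed and stained for phospho-rpS6 Ser235/236 (Alexa-488) plus Hoechst. Reported as % positive cells, thresholds set against 7.5 nM rapamycin and DMSO wells.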
# Potency is the fitted concentration of half-maximal effect.
SMILES,"activity, negative = inhibition",Potency
Brc1ccc(CNCCCSc2nnnn2-c2ccccc2)cc1,-15.4% (inactive),–
CCCN(CCC)CCCNC(=O)c1cc2c(-c3ccc(Cl)cc3)nn(C)c2s1,–,2.61 µM (active)
CCCC1=Nc2cc(C(=O)NCCc3ccccc3)ccc2Sc2ccc(C)cc21,28.9% (inactive),–
CCOc1cc(C2C(C(=O)OC)=C(C)NC3=C2C(=O)c2ccccc23)cc(Br)c1OCC (stereo not drawn),24.9% (inactive),–
Cc1ccc(-n2ncc(C(=O)NCc3cccs3)c2C2CCN(C(=O)OC(C)(C)C)CC2)cc1C,-5.66% (inactive),–
Cc1nn(CCCC(=O)NCCc2ccc(Cl)cc2)c(=O)c2c1sc1ccccc12,–,11.7 µM (active)
CCOC(=O)c1c(NC(=O)c2ccc(S(=O)(=O)N3CCCC(C)C3)cc2)sc2c1CC(C)(C)NC2(C)C (stereo not drawn),6.25% (inactive),–
CC(C)c1ccc(NC(=O)C2Cc3ccccc3N2C(=O)c2ccccc2)cc1 (stereo not drawn),-4.76% (inactive),–
Cc1ccccc1OCc1cc(=O)n2c(-c3ccccc3)csc2n1,7.14% (inactive),–
CCCCN(CC)CCCNC(=O)c1ccc2c(c1)N(Cc1ccc(C)cc1)C(=O)c1ccccc1S2,6.25% (inactive),–
Cc1cc(NC(=O)C2CCC(CNS(=O)(=O)c3ccc(Br)s3)CC2)ccc1Br (stereo not drawn),-23% (inactive),–
CCCCc1ccc(C(=O)Nc2ccc3nc(N4CCN(CC)CC4)cc(C)c3c2)cc1,–,2.61 µM (active)
CCOc1ccc(NC(=O)Cn2c(=O)cc(C)c3c(C)nn(C)c32)cc1,-14.9% (inactive),–
Cc1cc(Cl)ccc1NC(=O)C1CCCN1S(=O)(=O)c1ccc2c(c1)CCCC(=O)N2 (stereo not drawn),-0.811% (inactive),–
CCC1=Nc2cc(C(=O)NC3CCCC3)ccc2Sc2ccc(Cl)cc21,-14.2% (inactive),–
Brc1ccc(Nc2c3c(nc4nncn24)CCC3)cc1,–,10.4 µM (active)
CCS(=O)(=O)N1CC(=O)N(c2ccc(Cl)cc2C)C(C)(C(=O)NC2CCCCC2)C1 (stereo not drawn),-2.96% (inactive),–
CCCCN1C(C(=O)c2ccccc2)=C(OC(C)=O)c2ccccc2S1(=O)=O,-15.5% (inactive),–
Cc1cc(=O)n(CC(=O)N2CCN(c3ccccc3F)CC2)c2c1c(C)nn2C,-5.56% (inactive),–
Cc1cccc(CN2C(=O)c3ccccc3Sc3ccc(C(=O)NC4CCCCC4)cc32)c1,6.25% (inactive),–
O=C(NCc1ccco1)C1CCN(C(=O)N2CCOc3ccc(Cl)cc32)CC1,-11.2% (inactive),–
Cc1ccc(S(=O)(=O)Cc2ccc(C(=O)N3CCN(c4cccc(C)c4C)CC3)o2)cc1,0% (inactive),–
COc1ccc(OC)c(NC(=O)CN2C(=O)COc3ccc(S(=O)(=O)NC4CCCC4)cc32)c1,0% (inactive),–
CCOC(=O)c1c(NC(=O)c2ccc(S(=O)(=O)N3CCC(C)CC3)cc2)sc2c1CCN(CC)C2,6.25% (inactive),–
CCOc1cc(CNc2ccc(O)cc2)cc(Cl)c1OCc1ccccc1,-100% (inactive),–

SMILES,"activity, negative = inhibition",Potency
Cc1nnc(SCC(=O)NCc2ccccc2F)c2nn(-c3ccc(Cl)cc3)c(C)c12,0% (inactive),–
CC(C)Oc1ccc(CNC(=O)CCn2c(=O)c3cccn3c3ccc(F)cc32)cc1,-9.57% (inactive),–
Cc1ccc(-n2c(SCC(=O)Nc3cccc(Cl)c3)nc3n[nH]c(C)c3c2=N)cc1,0% (inactive),–
Cc1cc(C)c(NC(=O)Cn2c(=O)n(Cc3ccc(C(=O)NCc4ccc5c(c4)OCO5)cc3)c(=O)c3ccccc32)c(C)c1,–,4.14 µM (active)
Cc1cccc(C(=O)Nc2c(-c3ccc(F)cc3)nc3ccccn23)c1,-18.2% (inactive),–
CC(=O)Nc1cccc(NC(=O)C(=O)NCCc2sc(-c3ccccc3)nc2C)c1,–,2.33 µM (active)
CCN1C(=O)C(O)(c2c(C)[nH]c3ccccc23)c2ccccc21 (stereo not drawn),-0.614% (inactive),–
COc1ccccc1CNS(=O)(=O)c1cc(C(=O)Nc2cccc(C(F)(F)F)c2)ccc1F,6.25% (inactive),–
COc1ccc(-c2nc(SCC(=O)Nc3ccc4c(c3)OCO4)c(-c3ccc(OC)cc3)[nH]2)cc1,-30.5% (inactive),–
Cc1c(C(=O)Nc2cccc(F)c2)oc2c1-c1nn(Cc3c(F)cccc3Cl)cc1CC2,-85.4% (inactive),–
COc1ccc(NC(=O)c2sc3nc(-c4ccc(OC)cc4)cc(C(F)(F)F)c3c2N)cc1,15.3% (inactive),–
CCOC(=O)c1c(C)[nH]c(CCC(=O)Nc2cc(C)cc(C)c2)c1C,-3.85% (inactive),–
COc1ccc(S(=O)(=O)N(C)Cc2nc(-c3cccc(C)c3)no2)cc1,-29.1% (inactive),–
COc1ccc(OC)c2sc(N(CCCN(C)C)C(=O)c3ccco3)nc12,–,14.7 µM (active)
Cc1ccc(F)cc1NC(=O)CSc1nc(-c2cccs2)cc(C(F)(F)F)n1,–,11.7 µM (active)
CCCN1CCN(CCCNC(=O)c2cc3c(s2)-c2c(C)cccc2OC3)CC1,–,18.5 µM (active)
O=C(NCc1ccc(Cl)cc1Cl)c1cccc(N2CCCS2(=O)=O)c1,19% (inactive),–
CC(C)Oc1ccccc1-c1nc(SCC(=O)c2ccc(F)cc2)n[nH]1,-19.3% (inactive),–
COc1ccc(CCNC(=O)C(C)n2nc(C)c3sc4ccccc4c3c2=O)c(OC)c1 (stereo not drawn),–,4.65 µM (active)
COc1ccccc1CCNC(=O)C(=O)NCC(c1cccnc1)N1CCN(c2ccccc2)CC1 (stereo not drawn),-1.98% (inactive),–
O=C(NCCc1ccccc1)c1ccc(Cn2c(SCc3ccccc3)nc3cccnc32)cc1,-23.6% (inactive),–
Cc1cccc(CS(=O)(=O)c2ncc(Cl)c(C(=O)NCc3ccccc3)n2)c1,–,18.5 µM (active)
CCC1=Nc2cc(C(=O)NCc3ccccc3Cl)ccc2Sc2ccc(C)cc21,0% (inactive),–
CC(C)c1ccc(NC(=O)c2ccc(F)c(S(=O)(=O)N3CCN(c4ccccc4F)CC3)c2)cc1,6.25% (inactive),–
CCC1CN(C(=O)NCc2ccccc2)c2cc(C)ccc2O1 (stereo not drawn),-10.1% (inactive),–

SMILES,"activity, negative = inhibition",Potency
COc1cccc(NC(=O)C2CCC(CNS(=O)(=O)c3csc(C(N)=O)c3)CC2)c1 (stereo not drawn),1.3% (inactive),–
O=S(=O)(NCC(c1ccco1)S(=O)(=O)c1ccccc1)c1cc(F)ccc1F (stereo not drawn),-5.98% (inactive),–
CCOc1ccc(-c2oc3ccccc3c(=O)c2O)cc1OCC,-100% (inactive),–
Cc1nnc(N2CCCC(C(=O)Nc3cc(F)ccc3F)C2)c2nn(-c3ccccc3)c(C)c12 (stereo not drawn),-20.1% (inactive),–
CCc1ccccc1-n1c(SCC(=O)Nc2ccc(C)cc2)nc2n[nH]c(C)c2c1=N,0% (inactive),–
Cc1c(Cl)cccc1NC(=O)NCc1c(-n2cccc2)sc2c1CCCC2,3.66% (inactive),–
CCOc1ccc(-c2nnc(SCC(=O)Nc3cccc(OC)c3)nc2-c2ccc(OCC)cc2)cc1,6.25% (inactive),–
COc1ccc(C)cc1NC(=O)c1cc(S(=O)(=O)N2CCN(c3cccc(C)c3C)CC2)ccc1F,6.25% (inactive),–
CCCCOC(=O)c1ccc(NC(=O)Cc2coc3ccc(C(C)C)cc23)cc1,-1.11% (inactive),–
COc1cc(/C=C/c2nc(C#N)c(N3CCCCCC3)o2)cc(OC)c1OC,-24.2% (inactive),–
CCC1(C)CC(=O)c2c(ccc3oc(C(=O)NCc4ccccc4)c(C)c23)O1 (stereo not drawn),-8.68% (inactive),–
CCN1CCN(c2cc(C)c3cc(NC(=O)/C=C/c4ccc(C)cc4)ccc3n2)CC1,–,5.21 µM (active)
O=C(CCCn1ccc2cc(S(=O)(=O)N3CCCC3)ccc21)NCc1ccc(Cl)cc1,-28.7% (inactive),–
COc1ccc(Nc2c3c(nc4nncn24)CCC3)cc1OC,-7.07% (inactive),–
CCc1ccc(-n2nc(C)c3c(C(=O)Nc4cc(OC)cc(OC)c4)cc(C)nc32)cc1,-0.926% (inactive),–
Cc1ccc(NC(=O)c2c(C)oc3ccc(O)c(CN4CCCCC4)c23)c(C)c1,-4.63% (inactive),–
CCOc1ccc(/C=C/c2nc(C#N)c(NCCCN(C)C)o2)cc1,-10.9% (inactive),–
Cc1ccc(-n2c(SCc3nc(-c4ccccc4C)no3)nnc2-c2ccncc2)cc1C,-7.02% (inactive),–
CCOc1ccc(N(C(=O)Cn2nnc3ccccc32)C(C(=O)NCc2ccccc2)c2ccc(OC)cc2)cc1 (stereo not drawn),-3.48% (inactive),–
CC(NC(=O)c1c2c(nc3ccccc13)C(=O)N(C1CCCCC1)C2)c1ccccc1 (stereo not drawn),-0.206% (inactive),–
CC(C)c1ccc(CNCCSc2nnnn2C)cc1,78.1% (inactive),–
Cc1ccc2occ(CC(=O)N(Cc3ccc(Cl)cc3)Cc3ccco3)c2c1,-22% (inactive),–
Cc1cc(C)c2c(NC(=O)c3ccccc3Cl)c(C(=O)Nc3ccc(C)c(C)c3)sc2n1,–,1.65 µM (active)
CC(=O)c1cccc(NS(=O)(=O)c2ccc3[nH]c4c(c3c2)CCCCC4)c1,1.08% (inactive),–
CC(Sc1nc2c([nH]c3ccccc32)c(=O)n1-c1ccccc1)c1ccccc1 (stereo not drawn),-0.445% (inactive),–

SMILES,"activity, negative = inhibition",Potency
CCc1ccc(CNC(=O)c2ccc(NC(=O)N3CCCCc4ccccc43)cc2)cc1,-0.195% (inactive),–
CCc1nnc(NC(=O)c2nc(S(=O)(=O)Cc3cccc(C)c3)ncc2Cl)s1,–,9.27 µM (active)
Cc1ccc(NC(=O)c2ccc(F)c(S(=O)(=O)NCCc3ccccc3)c2)cc1F,6.25% (inactive),–
COc1ccccc1CN1CCC(CNC(=O)c2cnn(-c3ccccc3Cl)c2C2CCN(C(=O)OC(C)(C)C)CC2)CC1,-15.8% (inactive),–
COc1ccc(CNC(=O)c2c(Nc3ccccc3C)sc(C(=O)c3ccccc3)c2N)cc1,-15.4% (inactive),–
O=C(Nc1nnc(SCc2cc(=O)c3ccccc3[nH]2)s1)c1ccccc1,-6.25% (inactive),–
O=C(CSc1cn(CCNC(=O)c2ccccc2F)c2ccccc12)Nc1ccc(F)cc1,-11.5% (inactive),–
CCC(C)S(=O)(=O)c1oc(-c2ccc(F)cc2)nc1S(=O)(=O)c1ccc(F)cc1 (stereo not drawn),–,1.04 µM (active)
Cc1ccc(OCC(=O)NCC2(N3CCN(C)CC3)CCCCC2)cc1C,-20.2% (inactive),–
O=C(Nc1cccs1)Nc1cc(C(F)(F)F)ccc1Cl,–,9.27 µM (active)
COc1ccc(NC(=O)[C@H]2O[C@@H]3OC(C)(C)O[C@@H]3[C@H]3OC(C)(C)O[C@H]32)c(OC)c1,-0.729% (inactive),–
O=C(Nc1ccc(Br)cc1)c1cc(S(=O)(=O)N2CCc3ccccc32)ccc1F,6.25% (inactive),–
CCCS(=O)(=O)c1c(S(=O)(=O)CCC)c2cc(C(C)(C)C)ccn2c1C(=O)c1ccc(OC)c(OC)c1,–,0.147 µM (active)
CCCN(CCC)CCCNC(=O)c1cc2c(-c3ccc(OC)c(OC)c3)nn(C)c2s1,–,16.5 µM (active)
CCOc1ccc(-n2nc3ccc(NC(=O)c4ccc(-c5cccc(Cl)c5)o4)cc3n2)cc1,–,13.1 µM (active)
CCN(CC)CCNC(=O)c1cn(CCOC)c(=O)c2c1c1ccccc1n2C,18.4% (inactive),–
Oc1c(C(Nc2ccccn2)c2ccccc2F)ccc2cccnc12 (stereo not drawn),-19.3% (inactive),–
COc1ccccc1C(=O)OCc1cc(=O)n2nc(C3CC3)sc2n1,0.274% (inactive),–
O=c1ccc(-c2ccccc2)nn1Cc1ccc(F)cc1Cl,-5.19% (inactive),–
CCN(CC)CCCNC(=O)c1ccc(-c2nc(CN3CCc4ccccc43)c(C)o2)cc1,–,13.1 µM (active)
CS(=O)(=O)N(CC(=O)NCCc1ccccc1)c1cc(C(F)(F)F)ccc1Cl,–,8.26 µM (active)
COc1cccc(Nc2sc(C(=O)c3ccc(F)cc3)c(N)c2C(=O)NCc2ccc(C)cc2)c1,0% (inactive),–
CCN(CC)c1cc(C)c2cc(NC(=O)c3ccccc3Cl)ccc2n1,-4.11% (inactive),–
